Laboratory results: the supplement of paper PMC10849652
The full data set covers some 8,800 targets. This sample favours those with a hit. About 0.5% of all pairs of compound and target were hits. A number with no mark means an inactive call.

UniProt P19367, sequence (P19367 whole entry, looked up): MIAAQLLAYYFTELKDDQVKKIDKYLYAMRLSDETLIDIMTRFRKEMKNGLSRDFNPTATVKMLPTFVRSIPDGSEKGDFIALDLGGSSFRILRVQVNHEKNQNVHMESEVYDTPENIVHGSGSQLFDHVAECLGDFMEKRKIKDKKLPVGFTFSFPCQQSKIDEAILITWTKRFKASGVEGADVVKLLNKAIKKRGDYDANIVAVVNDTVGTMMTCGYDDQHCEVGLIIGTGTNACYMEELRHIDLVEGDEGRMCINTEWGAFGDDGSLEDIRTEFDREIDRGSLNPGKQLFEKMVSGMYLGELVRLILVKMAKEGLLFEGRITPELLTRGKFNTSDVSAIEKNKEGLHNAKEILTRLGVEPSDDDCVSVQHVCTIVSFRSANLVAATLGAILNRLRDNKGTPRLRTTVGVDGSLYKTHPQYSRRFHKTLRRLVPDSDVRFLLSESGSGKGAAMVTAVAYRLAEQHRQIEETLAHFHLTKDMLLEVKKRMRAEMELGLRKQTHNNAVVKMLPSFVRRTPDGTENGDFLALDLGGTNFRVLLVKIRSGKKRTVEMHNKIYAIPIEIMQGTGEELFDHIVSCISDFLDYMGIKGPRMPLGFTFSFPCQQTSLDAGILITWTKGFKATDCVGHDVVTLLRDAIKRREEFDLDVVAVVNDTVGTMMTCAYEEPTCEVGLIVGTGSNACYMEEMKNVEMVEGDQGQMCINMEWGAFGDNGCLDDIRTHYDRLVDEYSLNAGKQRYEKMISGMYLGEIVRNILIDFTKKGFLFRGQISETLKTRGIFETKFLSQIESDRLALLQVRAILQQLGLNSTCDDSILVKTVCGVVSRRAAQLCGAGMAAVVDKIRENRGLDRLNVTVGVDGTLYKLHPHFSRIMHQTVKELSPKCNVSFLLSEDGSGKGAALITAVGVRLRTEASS
UniProt Q9NSE4, sequence (Q9NSE4 whole entry, looked up): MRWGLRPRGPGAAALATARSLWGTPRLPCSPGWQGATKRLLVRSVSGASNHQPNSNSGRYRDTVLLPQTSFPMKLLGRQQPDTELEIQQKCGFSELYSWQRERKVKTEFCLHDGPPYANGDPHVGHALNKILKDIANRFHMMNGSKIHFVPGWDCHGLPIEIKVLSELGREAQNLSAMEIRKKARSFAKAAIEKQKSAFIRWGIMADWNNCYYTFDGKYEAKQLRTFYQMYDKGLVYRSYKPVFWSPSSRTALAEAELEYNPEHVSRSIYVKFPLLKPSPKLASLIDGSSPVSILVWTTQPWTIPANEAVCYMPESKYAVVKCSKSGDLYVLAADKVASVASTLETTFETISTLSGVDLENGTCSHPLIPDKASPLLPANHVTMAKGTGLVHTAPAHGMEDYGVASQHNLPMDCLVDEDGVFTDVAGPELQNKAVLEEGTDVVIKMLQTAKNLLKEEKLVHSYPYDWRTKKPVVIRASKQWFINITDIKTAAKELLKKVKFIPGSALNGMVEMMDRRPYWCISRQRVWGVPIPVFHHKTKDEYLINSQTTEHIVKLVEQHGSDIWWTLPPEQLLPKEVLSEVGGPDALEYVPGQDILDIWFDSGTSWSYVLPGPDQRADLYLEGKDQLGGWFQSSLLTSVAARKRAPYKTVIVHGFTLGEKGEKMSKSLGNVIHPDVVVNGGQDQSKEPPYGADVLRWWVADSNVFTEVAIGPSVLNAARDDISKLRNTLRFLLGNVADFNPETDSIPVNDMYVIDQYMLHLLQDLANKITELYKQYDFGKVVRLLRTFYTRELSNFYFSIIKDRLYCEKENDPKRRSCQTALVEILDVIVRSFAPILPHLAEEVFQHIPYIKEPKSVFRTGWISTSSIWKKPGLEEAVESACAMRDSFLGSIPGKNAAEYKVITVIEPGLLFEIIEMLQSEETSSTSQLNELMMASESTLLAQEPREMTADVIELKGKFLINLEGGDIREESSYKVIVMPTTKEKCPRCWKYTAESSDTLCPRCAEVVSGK
UniProt Q9Y223, sequence (Q9Y223 whole entry, looked up): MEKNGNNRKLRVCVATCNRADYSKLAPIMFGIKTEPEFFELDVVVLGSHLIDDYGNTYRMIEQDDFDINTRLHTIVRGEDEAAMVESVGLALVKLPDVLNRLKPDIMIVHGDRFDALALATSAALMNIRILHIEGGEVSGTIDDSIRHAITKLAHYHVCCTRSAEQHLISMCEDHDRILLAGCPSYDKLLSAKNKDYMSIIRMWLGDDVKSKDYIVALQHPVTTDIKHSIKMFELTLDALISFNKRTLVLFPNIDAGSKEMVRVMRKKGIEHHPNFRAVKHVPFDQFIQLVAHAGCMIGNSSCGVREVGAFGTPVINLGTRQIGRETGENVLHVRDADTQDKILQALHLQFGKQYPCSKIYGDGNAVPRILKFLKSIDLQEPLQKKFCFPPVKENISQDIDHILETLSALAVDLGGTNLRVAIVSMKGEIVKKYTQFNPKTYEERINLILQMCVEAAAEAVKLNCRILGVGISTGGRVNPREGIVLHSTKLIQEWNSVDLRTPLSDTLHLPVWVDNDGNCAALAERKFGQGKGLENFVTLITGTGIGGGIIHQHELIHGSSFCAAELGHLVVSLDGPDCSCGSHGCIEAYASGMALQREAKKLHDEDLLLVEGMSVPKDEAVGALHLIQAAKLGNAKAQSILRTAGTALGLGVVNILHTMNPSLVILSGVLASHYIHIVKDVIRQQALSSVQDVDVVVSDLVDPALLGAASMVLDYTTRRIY
UniProt P36969, sequence (P36969 whole entry, looked up): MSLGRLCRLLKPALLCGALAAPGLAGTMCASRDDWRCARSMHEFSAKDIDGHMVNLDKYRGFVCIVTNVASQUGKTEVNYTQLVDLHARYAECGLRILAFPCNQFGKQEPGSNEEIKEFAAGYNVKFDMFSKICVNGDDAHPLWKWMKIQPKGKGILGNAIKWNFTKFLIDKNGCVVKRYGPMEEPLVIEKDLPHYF
UniProt Q13322, sequence (Q13322 whole entry, looked up): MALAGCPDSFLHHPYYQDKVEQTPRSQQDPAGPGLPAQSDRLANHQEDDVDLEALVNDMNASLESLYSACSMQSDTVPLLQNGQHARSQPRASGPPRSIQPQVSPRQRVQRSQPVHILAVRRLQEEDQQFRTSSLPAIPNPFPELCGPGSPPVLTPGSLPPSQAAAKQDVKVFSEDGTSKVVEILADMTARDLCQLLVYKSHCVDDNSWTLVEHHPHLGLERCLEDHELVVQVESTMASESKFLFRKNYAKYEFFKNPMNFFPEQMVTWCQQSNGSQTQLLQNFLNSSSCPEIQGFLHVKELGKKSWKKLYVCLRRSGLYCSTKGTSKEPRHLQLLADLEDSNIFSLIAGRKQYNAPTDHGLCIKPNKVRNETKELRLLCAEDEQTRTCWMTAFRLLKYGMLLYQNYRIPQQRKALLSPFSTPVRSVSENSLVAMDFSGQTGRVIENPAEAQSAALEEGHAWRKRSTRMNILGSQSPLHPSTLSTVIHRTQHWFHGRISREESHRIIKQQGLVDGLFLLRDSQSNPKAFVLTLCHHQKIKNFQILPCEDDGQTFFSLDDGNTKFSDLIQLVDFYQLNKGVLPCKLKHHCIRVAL
UniProt Q9P2X3, sequence (Q9P2X3 whole entry, looked up): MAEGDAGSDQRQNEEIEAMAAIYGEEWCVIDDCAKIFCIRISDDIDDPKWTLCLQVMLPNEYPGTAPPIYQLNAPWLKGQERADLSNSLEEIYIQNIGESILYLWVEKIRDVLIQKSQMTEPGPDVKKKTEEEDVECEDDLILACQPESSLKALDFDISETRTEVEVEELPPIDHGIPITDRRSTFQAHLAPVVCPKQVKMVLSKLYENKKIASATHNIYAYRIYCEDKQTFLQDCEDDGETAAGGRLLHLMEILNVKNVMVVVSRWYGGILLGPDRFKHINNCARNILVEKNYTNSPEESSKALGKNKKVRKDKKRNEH
UniProt Q6AI08, sequence (Q6AI08 whole entry, looked up): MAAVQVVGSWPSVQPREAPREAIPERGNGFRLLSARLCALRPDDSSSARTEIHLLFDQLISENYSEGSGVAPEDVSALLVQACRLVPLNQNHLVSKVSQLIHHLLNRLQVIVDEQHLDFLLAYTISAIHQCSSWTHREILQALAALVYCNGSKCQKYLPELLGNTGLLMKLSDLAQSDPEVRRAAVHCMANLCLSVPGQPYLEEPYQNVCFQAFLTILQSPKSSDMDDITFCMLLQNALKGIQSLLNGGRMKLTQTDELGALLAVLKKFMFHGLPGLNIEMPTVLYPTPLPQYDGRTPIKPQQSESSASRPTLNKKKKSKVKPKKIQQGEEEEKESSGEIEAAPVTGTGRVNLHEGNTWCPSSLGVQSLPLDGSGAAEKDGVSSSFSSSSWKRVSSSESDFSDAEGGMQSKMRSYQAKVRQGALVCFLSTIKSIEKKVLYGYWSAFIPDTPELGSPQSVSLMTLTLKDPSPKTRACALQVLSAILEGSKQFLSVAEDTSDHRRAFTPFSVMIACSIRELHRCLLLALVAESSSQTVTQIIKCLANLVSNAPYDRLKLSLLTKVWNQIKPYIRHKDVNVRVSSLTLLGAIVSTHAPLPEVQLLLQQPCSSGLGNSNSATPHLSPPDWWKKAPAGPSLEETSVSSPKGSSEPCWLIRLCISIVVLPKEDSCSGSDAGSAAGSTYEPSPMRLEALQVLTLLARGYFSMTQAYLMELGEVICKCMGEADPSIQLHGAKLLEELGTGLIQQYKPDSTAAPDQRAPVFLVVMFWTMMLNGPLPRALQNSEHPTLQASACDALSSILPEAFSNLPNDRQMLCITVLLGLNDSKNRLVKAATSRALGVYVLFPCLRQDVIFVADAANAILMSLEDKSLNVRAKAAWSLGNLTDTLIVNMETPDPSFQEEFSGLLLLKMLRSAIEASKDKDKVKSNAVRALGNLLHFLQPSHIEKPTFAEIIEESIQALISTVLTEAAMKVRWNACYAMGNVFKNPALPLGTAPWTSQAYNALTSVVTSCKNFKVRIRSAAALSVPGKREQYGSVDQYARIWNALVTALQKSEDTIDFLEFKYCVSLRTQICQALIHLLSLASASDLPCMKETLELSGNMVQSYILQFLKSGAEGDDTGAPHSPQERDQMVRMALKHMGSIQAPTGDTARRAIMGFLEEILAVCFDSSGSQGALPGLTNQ

What follows are targets tested with COC(=O)[C@H](CCSC)NC(=O)C1=C(C=C(C=C1)NC[C@H](CS)N)C2=CC=CC=C2 (assay: log2 fold change, soluble protein after heating vs DMSO (PISA); higher = thermal stabilisation; K562 lysate, 10 uM; active = over 0.2 and 3.5 SD of the protein, either way, in both replicates (recomputed)).
In short: (§1)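 A 30 min treatment with 10 μM compound was applied to crude K562 extract at 1 mg/mL protein in PBS pH 7.4 with 1 mM MgCl2. Heating for 3 min spanned 48°C-58°C, after which aliquots were pooled, adjusted to 0.5% NP-40 at 4°C and spun at 21,000xg for 90 min. TMTpro 16plex LC-MS/MS of the supernatant, with channel sums equalised, gave values recorded as log-two fold change in thermal stability against solvent controls, from duplicates.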
With GTF2H4 (UniProt Q92759) the log2 fold change was -0.015.
In the case of GSTZ1 (UniProt G3V4T6), the log2 fold change is reported as 0.35 (active).
In the case of HDAC2 (UniProt Q92769), the log2 fold change is reported as 0.007.
In the case of HEATR6 (UniProt Q6AI08), the log2 fold change is reported as 0.101.
Work on H4C1 (UniProt P62805) yielded a log2 fold change of 0.051.
HECTD3 (UniProt Q5T447) was tested, and the log2 fold change was 0.11.
Target KCT2 (UniProt Q8NC54) has a log2 fold change of -0.035.
In the case of GPX4 (UniProt P36969), the log2 fold change is reported as -0.023.
IARS2 (UniProt Q9NSE4) was tested, and the log2 fold change was 0.014.
For GTF2H1 (UniProt P32780), the log2 fold change was -0.059.
GSTM4 (UniProt Q03013) was tested, and the log2 fold change was 0.095.
Target IMPACT (UniProt Q9P2X3) has a log2 fold change of -0.083.
Work on IGF2BP2 (UniProt Q9Y6M1) yielded a log2 fold change of 0.201.
For GON4L (UniProt Q3T8J9), the log2 fold change was 0.107.
Target HK1 isoform 2 (UniProt P19367) has a log2 fold change of 0.004.
In the case of GTF2I (UniProt P78347), the log2 fold change is reported as 0.14.
In the case of KEAP1 (UniProt Q14145), the log2 fold change is reported as -0.094.
For ISOC2 (UniProt Q96AB3), the log2 fold change was 0.122.
In the case of HSD17B10 (UniProt Q99714), the log2 fold change is reported as 0.141.
Target IRAK4 (UniProt Q9NWZ3) has a log2 fold change of 0.032.
In the case of IMMT (UniProt Q16891), the log2 fold change is reported as -0.045.
IARS (UniProt P41252) was tested, and the log2 fold change was 0.134.
In the case of IMPDH2 (UniProt P12268), the log2 fold change is reported as -0.501 (active).
For GNE isoform 2 (UniProt Q9Y223), the log2 fold change was 0.176.
In the case of GTPBP2 (UniProt Q9BX10), the log2 fold change is reported as 0.079.
HSPB1 (UniProt P04792) gave a log2 fold change of 0.025.
INTS1 (UniProt Q8N201) was tested, and the log2 fold change was -0.018.
HSPA8 (UniProt P11142) showed a log2 fold change of 0.009.
With HAUS3 (UniProt Q68CZ6) the log2 fold change was 0.065.
With GRB10 (UniProt Q13322) the log2 fold change was 0.01.
HARS (UniProt P12081) was tested, and the log2 fold change was 0.254 (active).
For GMIP (UniProt Q9P107), the log2 fold change was 0.031.
For HK2 (UniProt P52789), the log2 fold change was 0.165.
Work on IRAK1 (UniProt P51617) yielded a log2 fold change of 0.062.
GSTCD (UniProt Q8NEC7) gave a log2 fold change of 0.138.
HDAC3 (UniProt O15379) showed a log2 fold change of -0.057.

These targets were tested with COc1cc(Nc2ncc3c(n2)-c2ccc(Cl)cc2C(c2c(F)cccc2OC)=NC3)ccc1C(=O)O [alisertib] in the same assay as above.
In short: as §1
GTF2H4 (UniProt Q92759) was tested, and the log2 fold change was 0.016.
Work on GSTZ1 (UniProt G3V4T6) yielded a log2 fold change of 0.023.
In the case of HDAC2 (UniProt Q92769), the log2 fold change is reported as 0.002.
HEATR6 (UniProt Q6AI08) showed a log2 fold change of -0.028.
With H4C1 (UniProt P62805) the log2 fold change was 0.018.
For HECTD3 (UniProt Q5T447), the log2 fold change was -0.015.
KCT2 (UniProt Q8NC54) was tested, and the log2 fold change was 0.077.
For GPX4 (UniProt P36969), the log2 fold change was 0.041.
Target IARS2 (UniProt Q9NSE4) has a log2 fold change of -0.013.
For GTF2H1 (UniProt P32780), the log2 fold change was 0.065.
GSTM4 (UniProt Q03013) gave a log2 fold change of 0.03.
IMPACT (UniProt Q9P2X3) gave a log2 fold change of -0.024.
For IGF2BP2 (UniProt Q9Y6M1), the log2 fold change was 0.042.
Work on GON4L (UniProt Q3T8J9) yielded a log2 fold change of -0.015.
In the case of HK1 isoform 2 (UniProt P19367), the log2 fold change is reported as 0.017.
GTF2I (UniProt P78347) was tested, and the log2 fold change was 0.011.
Work on KEAP1 (UniProt Q14145) yielded a log2 fold change of 0.012.
With ISOC2 (UniProt Q96AB3) the log2 fold change was 0.022.
Work on HSD17B10 (UniProt Q99714) yielded a log2 fold change of 0.013.
IRAK4 (UniProt Q9NWZ3) showed a log2 fold change of 0.006.
In the case of IMMT (UniProt Q16891), the log2 fold change is reported as 0.034.
IARS (UniProt P41252) was tested, and the log2 fold change was 0.02.
Target IMPDH2 (UniProt P12268) has a log2 fold change of 0.029.
For GNE isoform 2 (UniProt Q9Y223), the log2 fold change was 0.041.
Work on GTPBP2 (UniProt Q9BX10) yielded a log2 fold change of 0.034.
HSPB1 (UniProt P04792) showed a log2 fold change of 0.012.
INTS1 (UniProt Q8N201) gave a log2 fold change of 0.021.
For HSPA8 (UniProt P11142), the log2 fold change was 0.002.
HAUS3 (UniProt Q68CZ6) showed a log2 fold change of 0.014.
In the case of GRB10 (UniProt Q13322), the log2 fold change is reported as 0.
HARS (UniProt P12081) gave a log2 fold change of 0.003.
GMIP (UniProt Q9P107) was tested, and the log2 fold change was -0.014.
Target HK2 (UniProt P52789) has a log2 fold change of 0.023.
IRAK1 (UniProt P51617) was tested, and the log2 fold change was -0.01.
GSTCD (UniProt Q8NEC7) showed a log2 fold change of -0.068.
Work on HDAC3 (UniProt O15379) yielded a log2 fold change of 0.02.
